What was measured:
Test in all cases: PBM binding z-score (relative to random genomic background probes); higher = stronger binding; sequences stand for … in GC…GCGATTGACAGCGTAGAATGAAGG
[1] = system: PPARg:RXRa DBDmut IVT, anti-RXR (DBD mutation: RXRa K156A/R161A, NR concentration 270 nM, RXRa partner concentration 90 nM)
Outline: (§1)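 Regression normalization was applied to scanned fluorescence from custom Agilent 4×180K protein-binding microarrays. Before scanning, arrays were incubated 1 h with ligand-free nuclear receptor dimers, and binding was detected with antibodies against each partner (one per run). Binding z-scores use the random background probes as reference.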

[2] = system: PPARg:RXRa IVT, anti-PPARg (NR concentration 270 nM, RXRa partner concentration 90 nM)
Outline: as §1

[3] = system: PPARg DBDmut:RXRa IVT, anti-PPARg (DBD mutation: PPARg1 K132A/R137A, NR concentration 270 nM, RXRa partner concentration 90 nM)
Outline: as §1

[4] = system: PPARg DBDmut IVT, anti-PPARg (DBD mutation: PPARg1 K132A/R137A, NR concentration 270 nM)
Outline: as §1

[5] = system: PPARg homodimer (NR concentration 180 nM)
Outline: as §1

[6] = system: PXR:RXRa (NR concentration 270 nM, RXRa partner concentration 90 nM)
Outline: as §1

[7] = system: PXR homodimer (NR concentration 270 nM)
Outline: as §1

[8] = system: RARa:RXR (NR concentration 270 nM, RXRa partner concentration 90 nM)
Outline: as §1

[9] = system: RARa homodimer (NR concentration 270 nM)
Outline: as §1

[10] = system: RARb:RXRa (NR concentration 270 nM, RXRa partner concentration 90 nM)
Outline: as §1

Sequence	PBM binding z-score [1]	PBM binding z-score [2]	PBM binding z-score [3]	PBM binding z-score [4]	PBM binding z-score [5]	PBM binding z-score [6]	PBM binding z-score [7]	PBM binding z-score [8]	PBM binding z-score [9]	PBM binding z-score [10]
GCGGACAGGTGAAACGCAGGTAACTCAGGGTGGC	1.08	0.64	-0.773	-1.81	-0.69	-0.362	-0.597	0.177	-1.07	0.934
CCAGACAGGTGAAAGTTAACTCAGTCTGGTACGC	1.64	1.56	-0.637	-0.25	0.325	0.141	-0.35	0.616	-0.352	1.04
CCTATTAGTTGACCATAGGGGCAACCGAAGCTCG	0.502	0.611	0.353	-0.128	1.32	0.256	0.563	0.446	1.9	0.983
CCGGGTAGGTTATGGGGCATTCAGGCAACGGTGA	0.0778	1.73	-0.642	-0.773	0.724	0.144	0.122	0.51	0.0053	1.1
CCTCGGAGGGCAACAGGAGGTCAGAGCTGCCAGA	0.555	1.54	-1.74	-1.13	1.67	3.35	-0.207	3.63	0.286	3.71
ATCTCTAGGTAAGGCTCAGTTCAGTGAAGAACGC	1.94	1.3	0.628	1.33	0.996	0.855	1.22	0.496	0.033	0.228
GATACTGGGTCAGCTAGAGGCCAGAGTATGGAAA	5.49	5.95	0.246	-0.167	1.24	1.15	-0.114	2.03	-0.28	3.26
TCTGCTAGGTCAGTTGCTCAGCTAACGAGCTGCC	2.23	2.17	-0.136	0.103	-0.987	-0.163	-1.12	-0.122	-1.62	2.9
CAAGCTAGGTCACCGGAAGGTCAAAGTCCGCATG	4.7	5.3	0.445	0.749	9.68	6.22	2.44	7.91	3.45	5.53
CAAACTAGGTCACAGAGGTCAAATTCCGTGCGTA	8.77	8.98	8.04	3.55	6.47	7.14	12.3	7.83	3.22	5.4
CCGACTGGGTCATAAGGTTACCATAAGCCAGCCC	5.16	5.58	0.678	0.517	2.93	2.45	0.189	4.18	0.218	3.38
TCTCGGAGGACACGAAAGGTCAGAGATCGACATC	1.64	1.91	0.484	0.156	2.63	3.95	0.205	4.31	0.638	4.4
TAGCTTAGGTCATTGGGCCAGTATAGTACGCATC	2.21	3.15	0.561	0.108	1.34	1.97	0.132	2.53	0.063	3.72
CTCGAAAGGTCGGTTGAGGTGAGAATACGGATAA	-0.0519	0.993	0.334	0.0546	0.742	3.13	0.108	2.11	0.173	2.98
CCTACTGGGCCATTCAGAGGTCATTGACCATATG	4.24	4.24	0.0159	0.229	2.02	4.93	2.23	4.52	0.388	3.17
AGTCAAAGTTCACTAAGTAACGTAAGATTCAGCT	0.606	2.21	1.04	1.31	1.66	3.63	2.31	2.77	1.23	4.8
AATACATGGTCACTAGGCCAGAGTAGGTACGAAT	1.04	2.74	0.798	1.09	0.338	-0.198	-0.158	-0.153	-0.0326	1.14
AATATAGGGTCATCGTAGGCCAGAGTACGCACAG	4.87	5.42	1.96	1.99	2.4	4.98	0.973	5.35	1.7	4.58
AAAATGAGGTTATTAAGATCAGGGAATTGCGGTC	3.99	3.21	0.794	0.452	0.921	1.23	0.722	1.41	0.567	1.51
TAGCCTACGTCAGATCGGGCCAGTATACGCTATA	-1.07	-0.466	-1.21	0.256	-1.51	-0.718	-1.22	-0.618	-1.02	-0.507
CAAACTAGGTCACAGAGGCCAAAGTCCGTGCGTA	8.22	8.69	7.35	2.65	3.4	3.51	2.61	3.27	0.794	4.23
TCTATTAGTAGATTAGGGCAACCGAAACAGCGGA	2.26	1.17	0.69	0.0955	0.0523	0.229	0.0465	0.245	0.073	0.344
TCTAGTTGGTCAAAAGTCACACACTCGAAATGCG	2.33	2.69	0.872	1.33	2	1.02	0.426	1.64	1.24	1.35
GCTTACGAGTCAAAGGTTATAGCATGAATAGAAT	-0.0786	1.3	0.924	-0.155	0.792	2.73	-0.0683	4.4	-0.195	1.78
CCTATTGGGCCAAAGGTCATTGATTCCAATGCTC	4.3	6.28	-0.0108	0.0368	4.43	5.28	2.34	6.32	1.8	4.42

Source: the supplement of paper PMC6555819
